JMJD2A Tudor inh: qHTS Assay for Inhibitors of JMJD2A-Tudor Domain. 390,000 compounds, 4.4% hits. AID 504339, 2011. Lysine-specific demethylase 4A (Homo sapiens), O75164. Potency, µM (highest dose often 114 µM), for the others: at the highest dose activity change, negative = inhibition, usual class: inhibitors. AlphaScreen JMJD2A-Tudor / H3K4me3 peptide binding; further: potency means the concentration at half of the fitted maximal effect; on the % scale 0 is the no-effect control and ±100 the full control effect; nearly all actives have a fitted effect of over 50% in size
HP1b chromo inh: HTS for Inhibitors of HP1-beta Chromodomain Interactions with Methylated Histone Tails; Chromobox protein homolog 1 (Homo sapiens), P83916; 390,000 compounds, 0.56% hits; AlphaScreen HP1-beta / biotin-H3K9me3 peptide binding; Potency, µM (doses to about 114 µM), without a hit: at the highest dose activity change, negative = inhibition, actives largely listed as inhibitors; further: potency means the concentration at half of the fitted maximal effect; nearly all actives have a fitted effect of over 70% in size
Target sequence (P83916 whole entry, looked up): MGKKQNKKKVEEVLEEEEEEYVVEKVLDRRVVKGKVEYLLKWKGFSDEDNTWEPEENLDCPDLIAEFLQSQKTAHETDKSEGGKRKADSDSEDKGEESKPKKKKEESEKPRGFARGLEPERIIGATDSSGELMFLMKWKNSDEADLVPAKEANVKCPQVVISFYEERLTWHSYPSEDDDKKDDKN
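Compound inhibition of the preformed complex between 50 nM HP1-beta and 50 nM biotinylated H3K9me3 peptide was read by AlphaScreen. Buffer was PBS pH 7.4 with 0.01% Tween-20. Incubations ran 30 min at room temperature, with 10 ug/mL donor/acceptor beads.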
PLK1 PBD block: qHTS for Inhibitors of PLK1-PDB (polo-like kinase 1 - polo-box domain): Primary Screen; 360,000 compounds, 2.8% hits; Potency, µM, inactives show max response, negative = inhibition, most hits filed as inhibitors; AID 720504, 2013; Plk1 PBD binding of FITC phosphopeptide, fluorescence polarization; Serine/threonine-protein kinase PLK1 (Homo sapiens), P53350; further: potency means the concentration at half of the fitted maximal effect; series mostly up to about 57 µM; on the % scale 0 is the no-effect control and ±100 the full control effect; nearly all actives have a fitted effect of over 65% in size
BAZ2B block: qHTS Assay for Inhibitors of BAZ2B. Bromodomain adjacent to zinc finger domain protein 2B (Homo sapiens), Q9UIF8. AlphaScreen BAZ2B-H3K14Ac peptide displacement. Potency, µM (series often up to 114 µM), inactives show top-dose activity change, negative = inhibition, usual class: inhibitors. 360,000 compounds, 4.4% hits. AID 504333, 2011; further: potency means the concentration at half of the fitted maximal effect; on the % scale 0 is the no-effect control and ±100 the full control effect; nearly all actives have a fitted effect of over 60% in size
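Complex of BAZ2B and biotin-H3K14Ac (50 nM apiece) forms over 30 min at RT, then faces library compounds up to 110 uM for another 30 min; AlphaScreen beads added, 20 min dark incubation, luminescence read.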
G9a block: qHTS Assay for Inhibitors of Histone Lysine Methyltransferase G9a | Histone-lysine N-methyltransferase EHMT2 (Homo sapiens), Q96KQ7 | G9a H3K9 monomethylation, AlphaScreen, 2 h | Potency, µM (highest dose often 102 µM), for the others: at the top dose activity, negative = inhibition, most hits filed as inhibitors | 350,000 compounds, 8.8% hits; further: potency means the concentration at half of the fitted maximal effect; on the % scale 0 is the no-effect control and ±100 the full control effect; nearly all actives have a fitted effect of over 75% in size
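Enzyme 20 nM + cpd, 15 min RT; add b-H3K9 pep 500 nM / SAM 20 uM; 2 h RT; anti-H3K9me1 Ab 0.5 ug/mL + SA donor / anti-rabbit acceptor beads 20 ug/mL each, 10 min; AlphaScreen read.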
PI5P4K alpha inh: qHTS for Inhibitors of phosphatidylinositol 5-phosphate 4-kinase (PI5P4K) | PI5P4Kalpha enzyme, ADP-Glo luminescence, 60 min; hits give low values | max response, % | 330,000 compounds, 1.2% hits | AID 652105, 2013; active means max response of -50% or lower; inconclusive means between -30% and -50%; inactive means -30% or higher; further: value at the top dose of about 77 µM; on the % scale 0 is the no-effect control and ±100 the full control effect
Target sequence (P48426 whole entry, looked up): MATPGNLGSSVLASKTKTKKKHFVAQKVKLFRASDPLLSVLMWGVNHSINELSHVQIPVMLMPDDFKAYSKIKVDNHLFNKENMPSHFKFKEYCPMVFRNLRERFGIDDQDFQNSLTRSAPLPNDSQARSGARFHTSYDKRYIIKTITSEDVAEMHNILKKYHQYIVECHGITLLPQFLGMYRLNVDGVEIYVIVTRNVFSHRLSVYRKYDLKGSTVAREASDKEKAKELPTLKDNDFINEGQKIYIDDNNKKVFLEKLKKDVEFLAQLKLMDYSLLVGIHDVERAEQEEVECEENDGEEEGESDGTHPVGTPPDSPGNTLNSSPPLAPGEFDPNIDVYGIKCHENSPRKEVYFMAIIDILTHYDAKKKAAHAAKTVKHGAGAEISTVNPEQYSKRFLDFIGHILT
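Controls without substrate or without enzyme flank wells where PI5P4Kalpha converts substrate using 5 microM ATP (final). Incubation lasts 60 minutes at room temperature; ADP formed is read by ADP-Glo luminescence.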
* = called active by the depositor; ? = inconclusive; · = no result shown; [ ] = dose if it differs, or a comment. Rows were chosen to be rich in hits. Some 12% of all compounds tested hit in one or more screens of this group. Unless noted, the call rests on the fitted dose curve; in most records, active means well fitted curve in the direction sought with a large enough effect; inconclusive means small, poorly fitted or top-dose-only effect, or another doubt; inactive means no such curve, though single readings can be large; an effect the other way counts as inactive or inconclusive.

SMILES	JMJD2A Tudor inh	HP1b chromo inh	PLK1 PBD block	BAZ2B block	G9a block	PI5P4K alpha inh
CCOc1ccc(N/C=C/C(=O)c2ccccc2)c([N+](=O)[O-])c1	?	?	-5%	?	8.9µM*	-4
COc1cc(C(=O)Nc2cccc(S(=O)(=O)N3CCCC3)c2)cc(OC)c1C	-29%	6%	8%	-38%	32µM*	10
CCOc1ccc(N2CC(=O)N(c3ccc(OCC)cc3)CC2=O)cc1	-11%	11%	0%	12%	·	1
O=C(Nc1ccc(Oc2ccc(Br)cc2)cc1)C1=CC=CN2CCS(=O)(=O)N=C12	-17%	31%	-8%	-16%	-4%[59 µM]	14
O=C(NCCCSc1ccccc1)c1cccnc1	2%	37%	-2%	-35%	28µM*	-5
Cc1nnc(NC(=O)CSc2cn(CCNC(=O)c3ccccc3)c3ccccc23)s1	-15%	48%	-11%	-3%	28µM*	0
CCc1ccc2oc(=O)cc(CN3CCN(Cc4ccccc4)CC3)c2c1	-22%	51%	-12%	-5%	45µM*	6
Cc1ccccc1CC1(CO)CCCN(C(=O)c2ccc3ncccc3c2)C1 (stereo not drawn)	8.9µM*	-2%	2.7µM*	1%	·	?
Cc1onc(-c2c(F)cccc2Cl)c1C(=O)OCC(=O)Nc1cccc(S(=O)(=O)N(C)C)c1	-17%	20%	2%	·	·	4
CCc1cccc(-n2nnc(S(=O)(=O)c3ccc(OC)cc3)c2C)c1	-8%	27%	·	-16%	8%[59 µM]	·
Cc1cccc(N2CCN(C(=O)Cn3ncc4c5ccccc5n(C)c4c3=O)CC2)c1C	3%	42%	·	-3%	-4%[59 µM]	·
COc1cc(/C=C\C(=O)N2CCC=CC2=O)cc(OC)c1OC	·	·	·	·	9%[21.5 µM]	·
COc1ccc(N2C(=O)CS(=O)(=O)C23C(=O)N(Cc2c(F)cccc2Cl)c2ccccc23)cc1 (stereo not drawn)	-17%	23%	·	-2%[57.1 µM]	-31%[59 µM]	·
Cn1c(=O)[nH]c(=O)c2c1nc([N+](=O)[O-])n2Cc1ccccc1	-16%	30%	2.4µM*	3%	-7%	-5
COc1ccccc1NC(=O)NCCC1=CCCCC1	-22%	-10%	24µM*	3%	6%	-16
COc1ccc(C(=O)N2CCC(c3ccncc3)CC2)cc1OC	-9%	11%	·	2%	-5%[59 µM]	·
CC#CC(=O)N1CCC(n2nccc2NC(=O)CCc2ccccc2)CC1	·	·	2%	·	·	1
COC(=O)C1=C(N)OC2=C(C(=O)CC(C)(C)C2)C1c1ccoc1 (stereo not drawn)	-34%[11.4 µM]	?	4.7µM*	·	?	?
COc1cccc(/C(O)=C2/C(=O)C(=O)N(CCN3CCOCC3)C2c2cccs2)c1 (stereo not drawn)	?	14%	-14%	-4%	45µM*	-17
CCc1ccccc1NC(=O)c1cc(S(=O)(=O)N(CC)c2ccccc2)ccc1F	-5%	28%	·	9%	6%[59 µM]	·
COc1ccc2nc(NC(=S)N(C)C)sc2c1	25µM*	?	5.3µM*	?	1.4µM*	?
Cc1cccc(-c2cccc(NC(=O)C3CCCN(Cc4cccnc4)C3)c2)c1 (stereo not drawn)	-28%	5%	-7%	?	·	3
O=C(CC(Nc1cccc(Cl)c1Cl)C(=O)O)c1ccccc1 (stereo not drawn)	-2%	50%	-10%	-38%	28µM*	-5
O=C(Nc1cccc(C(F)(F)F)c1)C1CCN(S(=O)(=O)c2cccnc2)CC1	0%	21%[57 µM]	4%	-4%	·	-1
CC(C)(C)OC(=O)NCCCCC1=CC2=CC(=O)C(C)(O)C(=O)C2=CO1 (stereo not drawn)	?	2%	-29%	·	·	-80*
SMILES	JMJD2A Tudor inh	HP1b chromo inh	PLK1 PBD block	BAZ2B block	G9a block	PI5P4K alpha inh
CC1=NN(c2ccccc2)C(=O)/C1=C/c1cc2cc(C)ccc2nc1N1CCCCC1	·	·	·	8.9µM*	-15%[0.0925 µM]	·
O=C(NCc1ccco1)c1ccc2c(=O)n(CC3CCCO3)c(=S)[nH]c2c1 (stereo not drawn)	-11%	45%	-4%	9%	8.9µM*	-13
CC(=O)Nc1scc(-c2ccccc2)[n+]1-c1ccc(C)cc1	-13%	31%	-3%	?	50µM*	-2
CCc1cccc(NC(=O)c2cnc(SC)nc2-c2ccccc2)c1	15%	61%	·	20%	3%[59 µM]	·
COc1ccc(C2C=C(c3ccccc3)Nc3ncnn32)cc1 (stereo not drawn)	-9%	51%	-21%	?	?	0
Cc1cccc(N(C)C(=O)CCS(=O)(=O)c2ccc3c(c2)oc(=O)n3C)c1	-22%	0%	·	0%[57.1 µM]	2.8µM*	·
CCCCCNc1nc2sc3c(c2c(=O)n1-c1cccc(Cl)c1)CCN(C)C3	-21%	-5%	-2%	-23%	50µM*	11
CCOC(=O)c1c(C)[nH]c(O)c1C=Nc1ccc(Cl)cc1	-35%	?	-23%	-34%	50µM*	-4
COCCCNC(=O)/C(C#N)=C/c1ccc(OCC(=O)O)c(OC)c1	50µM*	?	21µM*	20µM*	13µM*	?
Cc1ccnc(SCC(=O)c2cccc([N+](=O)[O-])c2)n1	-6%	32%	-6%	-26%	22µM*	-6
CCn1c(CNC(=O)COc2ccc(C(C)C)cc2)nnc1SCC(=O)Nc1cc(F)ccc1C	28µM*	18%	0%	-33%	?	·
COc1ccc(C2NC(=O)NC(O)(C(F)(F)F)C2C(=O)c2ccccc2)cc1OC (stereo not drawn)	-20%	29%	-1%	2%	7%	·
CCCCC(=O)Nc1ccc2c(c1)nc1n2CCSC1	-15%	20%	-19%	-2%	?	-9
CCOC(=O)c1cnc(-n2nc(C)cc2C)nc1NC	-34%	15%	-5%	3%	45µM*	·
C#CCOCCOCCOCCNc1nc(N2CCN(C(=O)[C@H](CCCCN)n3cc(CN)nn3)CC2)nc(N2CCN(C(=O)[C@H](CO)n3cc([C@@H](N)C(C)C)nn3)CC2)n1	-32%	46%	-16%	·	·	4
O=C(NCCc1c[nH]c2ccccc12)c1ccc([N+](=O)[O-])cc1	-18%	-1%	-8%	-15%	19%[59 µM]	1
CCOC(=O)C1CCCN(Cc2cn3c(-c4ccc(Br)cc4)nnc3s2)C1 (stereo not drawn)	0%	30%[57 µM]	·	3%	-13%[59 µM]	·

Screens from PubChem BioAssay.
